# Measurements: article PMC7862700, “An all-to-all approach to the identification of sequence-specific readers for epigenetic DNA modifications on cytosine”
# What was measured:
# Assay in all cases: DAPPL (digital affinity profiling via proximity ligation, sequencing); 10 mM Tris-HCl pH 7.5, 50 mM NaCl, 1 mM DTT, 4% glycerol, room temperature, 30 min; GST-TFs on glutathione beads, 16-mer random dsDNA library, 0.1% formaldehyde crosslink after washing; high values mean tight binding
# FLI1 = target: T1, FLI1 (Homo sapiens, UniProt Q01543 1-452); conditions: protein: recombinant; tags: N-terminal GST; dsDNA, one strand shown
# T1 sequence: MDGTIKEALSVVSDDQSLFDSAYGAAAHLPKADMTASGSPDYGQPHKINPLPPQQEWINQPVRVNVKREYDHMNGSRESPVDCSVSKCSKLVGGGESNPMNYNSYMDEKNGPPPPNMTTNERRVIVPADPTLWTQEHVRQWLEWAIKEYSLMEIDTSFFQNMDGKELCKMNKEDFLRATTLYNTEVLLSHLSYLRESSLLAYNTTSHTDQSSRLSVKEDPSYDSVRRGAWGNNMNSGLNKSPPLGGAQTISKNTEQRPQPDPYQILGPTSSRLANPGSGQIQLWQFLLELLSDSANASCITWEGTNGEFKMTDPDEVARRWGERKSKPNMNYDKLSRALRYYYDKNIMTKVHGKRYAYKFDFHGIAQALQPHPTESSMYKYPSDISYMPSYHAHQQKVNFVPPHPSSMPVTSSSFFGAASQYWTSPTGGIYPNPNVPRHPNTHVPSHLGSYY
# Method in brief: (§1)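 Human transcription factors fused to GST were expressed in yeast, captured on glutathione beads, given DNA barcodes and pooled with a GST-only negative control. Pools were incubated with 200 nmole of a 16-mer random double-stranded DNA library in Tris/NaCl/DTT/glycerol buffer at room temperature for 30 min. They were then washed, crosslinked with 0.1% formaldehyde, proximity-ligated (BsaI/T4 ligase, 1 h, 37 °C), PCR-amplified and sequenced on an Illumina NextSeq500. Binding signal is each 6-mer's read frequency for a factor divided by its frequency for the GST control.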
# ELK1 = target: T2, ELK1 (Homo sapiens, UniProt P19419 1-428); conditions: protein: recombinant; tags: N-terminal GST; dsDNA, one strand shown
# T2 sequence: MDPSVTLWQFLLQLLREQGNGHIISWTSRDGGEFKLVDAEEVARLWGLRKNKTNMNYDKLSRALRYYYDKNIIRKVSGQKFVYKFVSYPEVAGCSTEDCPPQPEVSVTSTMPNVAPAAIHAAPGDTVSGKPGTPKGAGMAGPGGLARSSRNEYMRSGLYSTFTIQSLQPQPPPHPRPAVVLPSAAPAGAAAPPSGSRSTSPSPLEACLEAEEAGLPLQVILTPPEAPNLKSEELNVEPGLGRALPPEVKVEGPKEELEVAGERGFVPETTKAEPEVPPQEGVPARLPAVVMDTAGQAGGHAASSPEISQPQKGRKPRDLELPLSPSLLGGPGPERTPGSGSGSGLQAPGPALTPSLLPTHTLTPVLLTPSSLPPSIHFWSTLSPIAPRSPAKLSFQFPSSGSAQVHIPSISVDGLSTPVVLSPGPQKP
# Method in brief: as §1
# GABPA = target: T3, GABPA (Homo sapiens, UniProt Q06546 1-454); conditions: protein: recombinant; tags: N-terminal GST; dsDNA, one strand shown
# T3 sequence: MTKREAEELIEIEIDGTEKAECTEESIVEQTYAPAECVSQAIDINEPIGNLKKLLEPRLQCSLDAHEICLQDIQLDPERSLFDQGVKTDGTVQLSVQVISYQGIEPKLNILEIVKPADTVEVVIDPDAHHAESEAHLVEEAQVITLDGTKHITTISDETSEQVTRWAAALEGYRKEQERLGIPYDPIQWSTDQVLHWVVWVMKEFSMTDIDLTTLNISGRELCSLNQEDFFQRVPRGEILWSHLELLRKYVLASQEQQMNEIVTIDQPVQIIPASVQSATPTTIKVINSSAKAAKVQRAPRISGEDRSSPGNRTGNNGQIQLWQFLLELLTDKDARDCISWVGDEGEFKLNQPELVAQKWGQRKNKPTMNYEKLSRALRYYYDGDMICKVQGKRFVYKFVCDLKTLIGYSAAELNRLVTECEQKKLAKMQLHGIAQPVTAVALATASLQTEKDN
# Method in brief: as §1
# ERG = target: T4, ERG (Homo sapiens, UniProt P11308 1-479); conditions: protein: recombinant; tags: N-terminal GST; dsDNA, one strand shown
# T4 sequence: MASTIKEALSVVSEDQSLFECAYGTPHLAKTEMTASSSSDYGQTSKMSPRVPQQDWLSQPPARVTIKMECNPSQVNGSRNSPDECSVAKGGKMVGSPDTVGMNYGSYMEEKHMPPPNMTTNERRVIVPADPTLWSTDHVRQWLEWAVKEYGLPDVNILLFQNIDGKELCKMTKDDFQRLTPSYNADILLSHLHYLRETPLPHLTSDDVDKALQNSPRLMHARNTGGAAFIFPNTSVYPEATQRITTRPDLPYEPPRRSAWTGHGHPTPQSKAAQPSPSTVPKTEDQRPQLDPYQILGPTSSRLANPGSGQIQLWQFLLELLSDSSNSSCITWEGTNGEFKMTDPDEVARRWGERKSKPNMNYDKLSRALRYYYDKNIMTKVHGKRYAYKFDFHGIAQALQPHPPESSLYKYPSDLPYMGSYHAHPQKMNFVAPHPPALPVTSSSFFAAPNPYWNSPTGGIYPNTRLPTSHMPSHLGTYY
# Method in brief: as §1
# ELF1 = ELF1 (Homo sapiens, UniProt P32519 1-619); conditions: protein: recombinant; tags: N-terminal GST; dsDNA, one strand shown
# Chain of ELF1 (P32519 whole entry): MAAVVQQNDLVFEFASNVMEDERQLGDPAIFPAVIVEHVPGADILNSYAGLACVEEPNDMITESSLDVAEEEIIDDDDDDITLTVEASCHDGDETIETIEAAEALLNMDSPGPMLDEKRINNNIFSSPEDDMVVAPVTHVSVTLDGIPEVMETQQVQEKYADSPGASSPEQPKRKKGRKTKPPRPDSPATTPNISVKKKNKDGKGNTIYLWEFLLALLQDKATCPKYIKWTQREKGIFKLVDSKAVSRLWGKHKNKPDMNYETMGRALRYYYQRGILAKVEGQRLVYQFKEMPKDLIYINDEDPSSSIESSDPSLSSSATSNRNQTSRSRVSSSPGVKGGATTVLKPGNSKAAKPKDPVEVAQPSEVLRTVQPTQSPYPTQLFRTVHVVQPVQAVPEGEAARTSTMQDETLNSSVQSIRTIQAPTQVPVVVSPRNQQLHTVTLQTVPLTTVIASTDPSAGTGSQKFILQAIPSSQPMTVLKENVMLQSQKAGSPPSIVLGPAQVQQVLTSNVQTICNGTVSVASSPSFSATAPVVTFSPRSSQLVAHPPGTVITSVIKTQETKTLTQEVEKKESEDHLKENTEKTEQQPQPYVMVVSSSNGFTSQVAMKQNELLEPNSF
# Method in brief: as §1
# EHF = target: T5, EHF (Homo sapiens, UniProt Q9NZC4 1-300); conditions: protein: recombinant; tags: N-terminal GST; dsDNA, one strand shown
# T5 sequence: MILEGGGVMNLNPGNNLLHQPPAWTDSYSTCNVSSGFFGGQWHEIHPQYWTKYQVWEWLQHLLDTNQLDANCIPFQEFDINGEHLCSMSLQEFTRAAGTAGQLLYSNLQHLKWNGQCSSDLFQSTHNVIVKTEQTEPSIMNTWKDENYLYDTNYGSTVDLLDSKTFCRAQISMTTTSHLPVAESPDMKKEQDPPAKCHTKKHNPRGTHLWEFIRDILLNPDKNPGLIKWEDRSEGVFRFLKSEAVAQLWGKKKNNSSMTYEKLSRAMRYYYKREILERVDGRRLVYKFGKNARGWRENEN
# Method in brief: as §1
# SPI1 = SPI1 (Homo sapiens, UniProt P17947 1-270); conditions: protein: recombinant; tags: N-terminal GST; dsDNA, one strand shown
# Method in brief: as §1
# SPIB = SPIB (Homo sapiens, UniProt Q01892 1-262); conditions: protein: recombinant; tags: N-terminal GST; dsDNA, one strand shown
# Chain of SPIB (Q01892 whole entry): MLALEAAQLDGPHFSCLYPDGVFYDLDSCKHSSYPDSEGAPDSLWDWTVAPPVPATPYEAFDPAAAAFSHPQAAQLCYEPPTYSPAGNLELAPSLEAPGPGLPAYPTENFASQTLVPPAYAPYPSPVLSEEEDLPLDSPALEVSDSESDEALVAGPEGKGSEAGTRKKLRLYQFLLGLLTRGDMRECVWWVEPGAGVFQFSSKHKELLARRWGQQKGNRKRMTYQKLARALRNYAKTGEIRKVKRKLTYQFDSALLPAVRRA
# Method in brief: as §1
# ELK3 = target: T6, ELK3 (Homo sapiens, UniProt P41970 1-407); conditions: protein: recombinant; tags: N-terminal GST; dsDNA, one strand shown
# T6 sequence: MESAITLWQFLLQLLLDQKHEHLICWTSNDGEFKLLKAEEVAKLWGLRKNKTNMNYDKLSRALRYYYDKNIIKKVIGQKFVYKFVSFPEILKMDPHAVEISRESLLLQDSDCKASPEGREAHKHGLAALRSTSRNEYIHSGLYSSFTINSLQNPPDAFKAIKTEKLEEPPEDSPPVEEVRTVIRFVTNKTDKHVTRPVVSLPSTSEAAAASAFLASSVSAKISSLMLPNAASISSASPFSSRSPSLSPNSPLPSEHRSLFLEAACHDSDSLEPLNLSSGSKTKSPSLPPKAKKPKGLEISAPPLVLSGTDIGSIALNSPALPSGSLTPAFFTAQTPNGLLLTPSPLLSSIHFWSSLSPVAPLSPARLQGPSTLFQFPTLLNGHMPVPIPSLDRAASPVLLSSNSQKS
# Method in brief: as §1
# FEV = target: T7, FEV (Homo sapiens, UniProt Q99581 1-238); conditions: protein: recombinant; tags: N-terminal GST; dsDNA, one strand shown
# T7 sequence: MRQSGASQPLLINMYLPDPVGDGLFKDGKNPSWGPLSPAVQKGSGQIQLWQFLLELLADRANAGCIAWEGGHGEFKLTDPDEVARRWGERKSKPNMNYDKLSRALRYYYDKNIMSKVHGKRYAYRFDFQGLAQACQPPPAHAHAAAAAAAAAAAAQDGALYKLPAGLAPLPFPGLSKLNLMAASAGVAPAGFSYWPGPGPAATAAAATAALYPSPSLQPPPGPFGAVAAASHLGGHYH
# Method in brief: as §1
# ETV5 = ETV5 (Homo sapiens, UniProt P41161 1-510); conditions: protein: recombinant; tags: N-terminal GST; dsDNA, one strand shown
# Chain of ETV5 (P41161 whole entry): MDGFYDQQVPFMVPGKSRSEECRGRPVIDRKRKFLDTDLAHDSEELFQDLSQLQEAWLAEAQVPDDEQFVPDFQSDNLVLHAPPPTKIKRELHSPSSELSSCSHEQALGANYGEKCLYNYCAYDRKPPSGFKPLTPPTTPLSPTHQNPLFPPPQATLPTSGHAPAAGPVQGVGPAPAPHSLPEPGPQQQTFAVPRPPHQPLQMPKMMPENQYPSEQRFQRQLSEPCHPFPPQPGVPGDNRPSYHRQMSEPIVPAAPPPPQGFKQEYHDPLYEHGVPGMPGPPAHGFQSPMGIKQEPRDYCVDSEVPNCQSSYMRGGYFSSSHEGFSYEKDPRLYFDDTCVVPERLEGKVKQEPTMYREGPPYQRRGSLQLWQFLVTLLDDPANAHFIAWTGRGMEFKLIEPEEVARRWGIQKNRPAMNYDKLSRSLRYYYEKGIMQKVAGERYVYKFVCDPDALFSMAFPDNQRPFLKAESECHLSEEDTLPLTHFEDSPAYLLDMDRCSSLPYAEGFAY
# Method in brief: as §1
# HSF1 = HSF1 (Homo sapiens, UniProt Q00613 1-529); conditions: protein: recombinant; tags: N-terminal GST; chain copies: 3; dsDNA, one strand shown
# Chain of HSF1 (Q00613 whole entry): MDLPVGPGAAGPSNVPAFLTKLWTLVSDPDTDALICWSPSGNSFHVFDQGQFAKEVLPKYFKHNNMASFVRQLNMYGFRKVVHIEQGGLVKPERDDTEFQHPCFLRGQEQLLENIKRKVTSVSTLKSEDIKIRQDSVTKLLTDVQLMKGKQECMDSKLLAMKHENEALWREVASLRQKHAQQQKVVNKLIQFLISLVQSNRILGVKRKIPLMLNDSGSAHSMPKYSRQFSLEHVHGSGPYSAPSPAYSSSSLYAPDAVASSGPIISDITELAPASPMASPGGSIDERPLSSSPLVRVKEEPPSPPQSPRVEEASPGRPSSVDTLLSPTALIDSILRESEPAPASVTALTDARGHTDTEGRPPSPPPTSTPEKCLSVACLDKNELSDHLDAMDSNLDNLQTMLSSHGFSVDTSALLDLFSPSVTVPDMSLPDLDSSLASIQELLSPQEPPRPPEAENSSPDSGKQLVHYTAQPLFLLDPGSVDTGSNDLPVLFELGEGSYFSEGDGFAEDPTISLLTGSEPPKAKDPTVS
# Method in brief: as §1
# SPIC = target: T8, SPIC (Homo sapiens, UniProt Q8N5J4 1-248); conditions: protein: recombinant; tags: N-terminal GST; dsDNA, one strand shown
# T8 sequence: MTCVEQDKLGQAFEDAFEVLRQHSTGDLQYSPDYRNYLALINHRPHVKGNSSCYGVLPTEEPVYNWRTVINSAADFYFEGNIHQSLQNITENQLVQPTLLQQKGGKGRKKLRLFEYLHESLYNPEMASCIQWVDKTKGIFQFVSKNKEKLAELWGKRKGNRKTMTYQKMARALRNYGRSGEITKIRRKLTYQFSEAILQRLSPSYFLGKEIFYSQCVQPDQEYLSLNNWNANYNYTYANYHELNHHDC
# Method in brief: as §1
# ELF4 = ELF4 (Homo sapiens, UniProt Q99607 1-663); conditions: protein: recombinant; tags: N-terminal GST; dsDNA, one strand shown
# Chain of ELF4 (Q99607 whole entry): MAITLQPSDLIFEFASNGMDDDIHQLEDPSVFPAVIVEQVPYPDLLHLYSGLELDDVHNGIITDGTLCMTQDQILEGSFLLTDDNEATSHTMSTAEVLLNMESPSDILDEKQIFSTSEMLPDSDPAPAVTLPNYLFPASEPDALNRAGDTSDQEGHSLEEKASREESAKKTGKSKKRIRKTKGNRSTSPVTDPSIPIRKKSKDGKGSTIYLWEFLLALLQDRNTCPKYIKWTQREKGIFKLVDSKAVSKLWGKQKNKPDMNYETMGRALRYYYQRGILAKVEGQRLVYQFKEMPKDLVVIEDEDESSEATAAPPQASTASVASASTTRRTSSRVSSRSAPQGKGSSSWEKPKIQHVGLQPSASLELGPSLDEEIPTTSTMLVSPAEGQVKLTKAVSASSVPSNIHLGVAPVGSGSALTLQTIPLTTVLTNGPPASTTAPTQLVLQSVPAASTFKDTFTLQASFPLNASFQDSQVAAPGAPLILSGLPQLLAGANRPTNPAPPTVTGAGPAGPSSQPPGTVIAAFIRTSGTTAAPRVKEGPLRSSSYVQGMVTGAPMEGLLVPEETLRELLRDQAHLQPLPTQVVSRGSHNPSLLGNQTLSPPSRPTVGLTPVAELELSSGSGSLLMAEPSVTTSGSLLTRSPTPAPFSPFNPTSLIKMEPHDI
# Method in brief: as §1
# ELK4 = target: T9, ELK4 (Homo sapiens, UniProt P28324-2 1-405); conditions: protein: recombinant; tags: N-terminal GST; dsDNA, one strand shown
# T9 sequence: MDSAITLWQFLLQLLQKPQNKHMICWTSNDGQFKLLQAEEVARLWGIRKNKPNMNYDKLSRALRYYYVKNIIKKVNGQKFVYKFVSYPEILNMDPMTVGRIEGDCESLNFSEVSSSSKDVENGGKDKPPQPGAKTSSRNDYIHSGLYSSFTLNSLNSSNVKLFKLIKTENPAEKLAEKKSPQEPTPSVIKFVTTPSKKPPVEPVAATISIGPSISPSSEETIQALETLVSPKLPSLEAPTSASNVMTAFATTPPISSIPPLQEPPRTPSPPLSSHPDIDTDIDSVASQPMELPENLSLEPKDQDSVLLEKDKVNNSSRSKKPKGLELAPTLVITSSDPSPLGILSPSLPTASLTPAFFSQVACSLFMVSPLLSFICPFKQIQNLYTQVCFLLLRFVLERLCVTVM
# Method in brief: as §1
# ETV2 = target: T10, ETV2 (Homo sapiens, UniProt O00321 1-342); conditions: protein: recombinant; tags: N-terminal GST; dsDNA, one strand shown
# T10 sequence: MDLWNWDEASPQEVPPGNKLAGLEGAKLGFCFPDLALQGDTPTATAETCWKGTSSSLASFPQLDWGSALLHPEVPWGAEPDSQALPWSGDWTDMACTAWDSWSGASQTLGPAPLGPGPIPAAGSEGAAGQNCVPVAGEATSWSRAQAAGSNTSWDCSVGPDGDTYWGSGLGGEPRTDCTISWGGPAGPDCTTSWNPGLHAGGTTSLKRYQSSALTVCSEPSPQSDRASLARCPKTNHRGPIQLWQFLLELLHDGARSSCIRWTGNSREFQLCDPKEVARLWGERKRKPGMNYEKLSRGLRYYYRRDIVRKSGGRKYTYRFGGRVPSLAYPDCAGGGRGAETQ
# Method in brief: as §1
# ELF3 = target: T11, ELF3 (Homo sapiens, UniProt P78545 1-371); conditions: protein: recombinant; tags: N-terminal GST; dsDNA, one strand shown
# T11 sequence: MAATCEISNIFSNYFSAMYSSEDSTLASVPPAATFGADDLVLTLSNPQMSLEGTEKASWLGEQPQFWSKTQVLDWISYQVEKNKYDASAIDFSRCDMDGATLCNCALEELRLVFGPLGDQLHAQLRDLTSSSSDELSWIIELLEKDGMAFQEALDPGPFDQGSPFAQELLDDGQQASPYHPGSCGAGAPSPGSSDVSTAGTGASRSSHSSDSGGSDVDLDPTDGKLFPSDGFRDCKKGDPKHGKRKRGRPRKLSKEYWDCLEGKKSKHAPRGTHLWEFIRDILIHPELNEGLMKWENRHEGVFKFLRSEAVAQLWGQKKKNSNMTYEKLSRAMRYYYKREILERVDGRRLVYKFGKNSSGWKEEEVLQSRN
# Method in brief: as §1
# CRX = CRX (Homo sapiens, UniProt O43186 1-299); conditions: protein: recombinant; tags: N-terminal GST; dsDNA, one strand shown
# Chain of CRX (O43186 whole entry): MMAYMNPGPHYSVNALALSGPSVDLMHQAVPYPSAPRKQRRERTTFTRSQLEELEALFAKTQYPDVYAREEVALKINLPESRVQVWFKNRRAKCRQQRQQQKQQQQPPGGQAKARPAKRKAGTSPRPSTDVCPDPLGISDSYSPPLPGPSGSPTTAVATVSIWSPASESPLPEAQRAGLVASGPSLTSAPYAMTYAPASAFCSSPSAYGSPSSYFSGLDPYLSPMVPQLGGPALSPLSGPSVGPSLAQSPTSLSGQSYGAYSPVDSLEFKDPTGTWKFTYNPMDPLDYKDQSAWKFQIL
# Method in brief: as §1
# ETV1 = ETV1 (Homo sapiens, UniProt P50549 1-477); conditions: protein: recombinant; tags: N-terminal GST; dsDNA, one strand shown
# Chain of ETV1 (P50549 whole entry): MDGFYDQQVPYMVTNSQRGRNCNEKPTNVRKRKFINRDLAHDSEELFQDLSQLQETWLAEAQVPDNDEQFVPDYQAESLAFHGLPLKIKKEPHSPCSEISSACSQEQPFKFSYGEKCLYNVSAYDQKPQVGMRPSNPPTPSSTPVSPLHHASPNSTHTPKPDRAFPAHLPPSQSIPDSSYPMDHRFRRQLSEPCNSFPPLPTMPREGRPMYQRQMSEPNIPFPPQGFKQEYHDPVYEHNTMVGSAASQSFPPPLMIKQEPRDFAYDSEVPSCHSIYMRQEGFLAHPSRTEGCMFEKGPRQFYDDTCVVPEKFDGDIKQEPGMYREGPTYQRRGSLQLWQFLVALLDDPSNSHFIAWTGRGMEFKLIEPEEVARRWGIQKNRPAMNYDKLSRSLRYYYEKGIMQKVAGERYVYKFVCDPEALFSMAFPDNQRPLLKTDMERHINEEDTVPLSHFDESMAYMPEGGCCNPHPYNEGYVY
# Method in brief: as §1
sequence,measurement,setting,value
CTTTCC,binding signal,FLI1,"2.05 fold enrichment (6-mer frequency, TF over GST control)"
same,binding signal,ELK1,"1.9 fold enrichment (6-mer frequency, TF over GST control)"
same,binding signal,GABPA,"1.83 fold enrichment (6-mer frequency, TF over GST control)"
same,binding signal,ERG,"2.04 fold enrichment (6-mer frequency, TF over GST control)"
same,binding signal,ELF1,"1.89 fold enrichment (6-mer frequency, TF over GST control)"
same,binding signal,EHF,"2.05 fold enrichment (6-mer frequency, TF over GST control)"
same,binding signal,SPI1,"1.84 fold enrichment (6-mer frequency, TF over GST control)"
same,binding signal,SPIB,"2.18 fold enrichment (6-mer frequency, TF over GST control)"
same,binding signal,ELK3,"2.1 fold enrichment (6-mer frequency, TF over GST control)"
same,binding signal,FEV,"2.15 fold enrichment (6-mer frequency, TF over GST control)"
same,binding signal,ETV5,"2.04 fold enrichment (6-mer frequency, TF over GST control)"
same,binding signal,HSF1,"2.13 fold enrichment (6-mer frequency, TF over GST control)"
same,binding signal,SPIC,"1.82 fold enrichment (6-mer frequency, TF over GST control)"
same,binding signal,ELF4,"1.9 fold enrichment (6-mer frequency, TF over GST control)"
same,binding signal,ELK4,"1.94 fold enrichment (6-mer frequency, TF over GST control)"
same,binding signal,ETV2,"2.11 fold enrichment (6-mer frequency, TF over GST control)"
same,binding signal,ELF3,"1.63 fold enrichment (6-mer frequency, TF over GST control)"
same,binding signal,CRX,"1.54 fold enrichment (6-mer frequency, TF over GST control)"
same,binding signal,ETV1,"1.91 fold enrichment (6-mer frequency, TF over GST control)"
